# Reference: PubChem BioAssay
# Results filed as inconclusive are left out. Calls of active or inactive are those of the source.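 Rule for the calls, unless noted: active = normalized viability below 100% at a tested concentration; inactive = the rest.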
# Legend:
# [1] = growth inhibition of DIPG glioma cells, dose response, cell-based, SU-DIPG-XVII, MIPE5.0, CellTiter-Glo, qHTS (AID 1347060; cut-off not given, nearly all actives have AC50 up to about 26 µM;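 for AC50: cells exposed to compound for 48 hours before viability readout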); conditions: SU-DIPG-XVII viability, CellTiter-Glo ATP luminescence
# [2] = growth inhibition of DIPG glioma cells, dose response, cell-based, SU-DIPG-XIII, MIPE4.0, CellTiter-Glo, qHTS (AID 1347061; cut-off not given, nearly all actives have AC50 up to about 37 µM;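 note: cells exposed to compound for 48 hours before readout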); conditions: SU-DIPG-XIII viability, CellTiter-Glo ATP luminescence
# [3] = growth inhibition of DIPG glioma cells, dose response, cell-based, SU-DIPG-XIII, MIPE5.0, CellTiter-Glo, qHTS (AID 1347064; cut-off not given, nearly all actives have AC50 up to about 23 µM;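 for AC50: cells exposed to compound for 48 hours before the viability read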); conditions: SU-DIPG-XIII viability, CellTiter-Glo ATP luminescence
# [4] = viability loss in pontine glioma line – cell-based, SU-DIPG-XXV, MIPE5.0, CellTiter-Glo, qHTS, dose response (AID 1347065; cut-off not given, nearly all actives have AC50 up to about 26 µM;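 note: cells exposed to compound for 48 hours before ATP readout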); conditions: CellTiter-Glo ATP luminescence
# [5] = JHH-DIPG-1 glioma cell viability, MIPE5.0 library, CellTiter-Glo luminescence, qHTS (AID 1347067; cut-off not given, nearly all actives have AC50 up to about 26 µM;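 note: cells exposed to compound for 48 hours before readout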); conditions: JHH-DIPG-1 glioma viability, CellTiter-Glo ATP luminescence
# [6] = SU-DIPG-XXV glioma cell viability, MIPE5.0 library, qHTS (AID 1347068; cut-off not given, nearly all actives have IC50 up to about 30 µM)
# [7] = sensitizers of A549 cells to miR-34 induction, primary screen, imaging, A549 dox-inducible miR-34, nuclei and caspase counts (AID 1347080;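 active = compounds whose cell count with miR-34 switched on is under 0.7 times the count with it off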); conditions: A549 miR-34 inducible, Hoechst nuclei count, 48 h
# [8] = modifiers of HSF1 nuclear foci, imaging, Selleck Cancer Library (AID 1347162; in the data active = plate-normalised HSF1 focus index below about 0.46); conditions: human cells, at 10 µM; SSMD: measured here: HSF1 foci SSMD mean; cell count: measured here: cell number; plate-normalised HSF1 focus index: stronger effect = lower value
# [9] = survival rescue of mitochondrial mutant cells in low glucose, primary screen, MELAS cybrids, Rieske KO mouse fibroblasts, CellTiter-Glo (AID 1508586;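 active = mean z-score across replicates of 1.96 or higher in either the MELAS or the Rieske mutant cell line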;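 note: z relative to plate mean and SD of compound and empty wells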)
# [10] = ovarian cancer cell viability with rucaparib, profiling panel, oncology-focused library, rucaparib conditional (AID 1508598); conditions: patient-derived ovarian cancer cells, CellTiter-Glo viability, 144 h, stronger effect = lower value
# [11] = SU-DIPG-VI glioma cell viability, MIPE4.0 library, CellTiter-Glo luminescence, qHTS (AID 1347066; cut-off not given, nearly all actives have AC50 up to about 30 µM;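 note: cells exposed to compound for 48 hours before readout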); conditions: CellTiter-Glo ATP luminescence
# [12] = growth inhibition of DIPG glioma cells, dose response, cell-based, SU-DIPG-IV, MIPE4.0, CellTiter-Glo, qHTS (AID 1347063; cut-off not given, nearly all actives have AC50 up to about 30 µM;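 note: compound exposure lasted 48 hours before the viability readout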); conditions: SU-DIPG-IV viability, CellTiter-Glo ATP luminescence
# [13] = stronger effect = lower value, cell number ratio, induced over uninduced
# [14] = measured here: relative caspase fold change +Dox/-Dox
# [15] = measured here: total cells with miR-34 induction, stronger effect = lower value
# [16] = measured here: total cells without miR-34 induction
# [17] = MELAS cybrid survival, CellTiter-Glo 48 h, stronger effect = higher value
# [18] = Rieske KO mouse fibroblast survival, CellTiter-Glo 72 h
structure (smiles),measurement,setting,value
CC(C)(C)c1cc(NC(=O)Nc2ccc(-c3cn4c(n3)sc3cc(OCCN5CCOCC5)ccc34)cc2)no1,AC50,[1],23.5 µM (active)
same,outcome,[2],inactive
same,AC50,[3],14.8 µM (active)
same,AC50,[4],16.6 µM (active)
same,AC50,[5],20.9 µM (active)
same,outcome,[6],inactive
same,fold change,[7]; [13],1 (inactive)
same,fold change,[7]; [14],0.781
same,cell count,[7]; [15],6520
same,cell count,[7]; [16],6510
same,SSMD,[8],0.734
same,cell count,[8],7630
same,plate-normalised HSF1 focus index,[8],1.05 (inactive)
same,z-score,[9]; [17],4.33 (active)
same,z-score,[9]; [18],-2.86
same,viability,"[10]; at 0.000305 µM, OCI-C5x cells, with rucaparib 10 µM, 100% = cells with rucaparib alone",105% (inactive)
same,viability,"[10]; at 0.000305 µM, OCI-C5x cells, without rucaparib",104% (inactive)
same,viability,"[10]; at 0.000305 µM, OCI-P5x cells, with rucaparib 20 µM, 100% = cells with rucaparib alone",87.1% (active)
same,viability,"[10]; at 0.000305 µM, OCI-P5x cells, without rucaparib",82.2% (active)
same,viability,"[10]; at 0.00122 µM, OCI-C5x cells, with rucaparib 10 µM, 100% = cells with rucaparib alone",112% (inactive)
same,viability,"[10]; at 0.00122 µM, OCI-C5x cells, without rucaparib",95% (active)
same,viability,"[10]; at 0.00122 µM, OCI-P5x cells, with rucaparib 20 µM, 100% = cells with rucaparib alone",93.1% (active)
same,viability,"[10]; at 0.00122 µM, OCI-P5x cells, without rucaparib",87% (active)
same,viability,"[10]; at 0.00488 µM, OCI-C5x cells, with rucaparib 10 µM, 100% = cells with rucaparib alone",105% (inactive)
same,viability,"[10]; at 0.00488 µM, OCI-C5x cells, without rucaparib",88.6% (active)
same,viability,"[10]; at 0.00488 µM, OCI-P5x cells, with rucaparib 20 µM, 100% = cells with rucaparib alone",91.7% (active)
same,viability,"[10]; at 0.00488 µM, OCI-P5x cells, without rucaparib",93.5% (active)
same,viability,"[10]; at 0.0195 µM, OCI-C5x cells, with rucaparib 10 µM, 100% = cells with rucaparib alone",107% (inactive)
same,viability,"[10]; at 0.0195 µM, OCI-C5x cells, without rucaparib",101% (inactive)
same,viability,"[10]; at 0.0195 µM, OCI-P5x cells, with rucaparib 20 µM, 100% = cells with rucaparib alone",103% (inactive)
same,viability,"[10]; at 0.0195 µM, OCI-P5x cells, without rucaparib",93.7% (active)
same,viability,"[10]; at 0.0781 µM, OCI-C5x cells, with rucaparib 10 µM, 100% = cells with rucaparib alone",111% (inactive)
same,viability,"[10]; at 0.0781 µM, OCI-C5x cells, without rucaparib",112% (inactive)
same,viability,"[10]; at 0.0781 µM, OCI-P5x cells, with rucaparib 20 µM, 100% = cells with rucaparib alone",86.7% (active)
same,viability,"[10]; at 0.0781 µM, OCI-P5x cells, without rucaparib",90.6% (active)
same,viability,"[10]; at 0.313 µM, OCI-C5x cells, with rucaparib 10 µM, 100% = cells with rucaparib alone",115% (inactive)
same,viability,"[10]; at 0.313 µM, OCI-C5x cells, without rucaparib",108% (inactive)
same,viability,"[10]; at 0.313 µM, OCI-P5x cells, with rucaparib 20 µM, 100% = cells with rucaparib alone",82.2% (active)
same,viability,"[10]; at 0.313 µM, OCI-P5x cells, without rucaparib",99% (active)
same,viability,"[10]; at 1.25 µM, OCI-C5x cells, with rucaparib 10 µM, 100% = cells with rucaparib alone",108% (inactive)
same,viability,"[10]; at 1.25 µM, OCI-C5x cells, without rucaparib",128% (inactive)
same,viability,"[10]; at 1.25 µM, OCI-P5x cells, with rucaparib 20 µM, 100% = cells with rucaparib alone",83.4% (active)
same,viability,"[10]; at 1.25 µM, OCI-P5x cells, without rucaparib",87.4% (active)
same,viability,"[10]; at 5 µM, OCI-C5x cells, with rucaparib 10 µM, 100% = cells with rucaparib alone",100% (inactive)
same,viability,"[10]; at 5 µM, OCI-C5x cells, without rucaparib",107% (inactive)
same,viability,"[10]; at 5 µM, OCI-P5x cells, with rucaparib 20 µM, 100% = cells with rucaparib alone",31.2% (active)
same,viability,"[10]; at 5 µM, OCI-P5x cells, without rucaparib",70.6% (active)
Cc1nc(C(=O)NCC(=O)O)c(O)c2ccc(Oc3ccccc3)cc12,outcome,[1],inactive
same,outcome,[2],inactive
same,outcome,[3],inactive
same,outcome,[4],inactive
same,outcome,[11],inactive
same,outcome,[5],inactive
same,outcome,[6],inactive
same,fold change,[7]; [13],0.947 (inactive)
same,fold change,[7]; [14],0.804
same,cell count,[7]; [15],6810
same,cell count,[7]; [16],7190
same,z-score,[9]; [17],-0.0779 (inactive)
same,z-score,[9]; [18],0.278
CN[C@@H](C)C(=O)N[C@H]1CCCC[C@H]2CC[C@@H](C(=O)N[C@@H](c3ccccc3)c3cn(CCCCc4ccc(CCCCn5cc([C@@H](NC(=O)[C@@H]6CC[C@@H]7CCCC[C@H](NC(=O)[C@H](C)NC)C(=O)N76)c6ccccc6)nn5)cc4)nn3)N2C1=O,outcome,[1],inactive
same,outcome,[2],inactive
same,outcome,[3],inactive
same,outcome,[11],inactive
same,outcome,[5],inactive
C[C@]12CC[C@@H]3c4ccc(O)cc4CC[C@H]3[C@@H]1[C@@H](O)[C@@H](O)[C@@H]2O,outcome,[1],inactive
same,outcome,[2],inactive
same,outcome,[12],inactive
same,outcome,[11],inactive
same,outcome,[5],inactive
same,outcome,[6],inactive
C[C@@H](NC(=O)c1ncnc(N)c1Cl)c1ncc(C(=O)Nc2cc(C(F)(F)F)c(Cl)cn2)s1,AC50,[1],16.6 µM (active)
same,AC50,[2],18.7 µM (active)
same,AC50,[3],14.8 µM (active)
same,outcome,[11],inactive
same,AC50,[5],5.9 µM (active)
same,outcome,[6],inactive
